This is an account of results in PubChem BioAssay (NCATS).

Molecules are shown by their SMILES. Values joined by “and” are separate entries in the source; they are usually repeats but may differ in a detail not shown here. Equal entries are not always repeated. Results filed as inconclusive are left out. Values without a mark were called inactive. Active and inactive are the calls of the source. The call rests on the fitted dose curve; in most records, active means well fitted activation curve with a large enough effect; inconclusive means small, poorly fitted or top-dose-only effect; inactive means no such curve, though single readings can be large or run the other way.
Potency means the concentration at half of the fitted maximal effect.

Cellular tumor antigen p53 (Homo sapiens), sequence (P04637 whole entry, looked up): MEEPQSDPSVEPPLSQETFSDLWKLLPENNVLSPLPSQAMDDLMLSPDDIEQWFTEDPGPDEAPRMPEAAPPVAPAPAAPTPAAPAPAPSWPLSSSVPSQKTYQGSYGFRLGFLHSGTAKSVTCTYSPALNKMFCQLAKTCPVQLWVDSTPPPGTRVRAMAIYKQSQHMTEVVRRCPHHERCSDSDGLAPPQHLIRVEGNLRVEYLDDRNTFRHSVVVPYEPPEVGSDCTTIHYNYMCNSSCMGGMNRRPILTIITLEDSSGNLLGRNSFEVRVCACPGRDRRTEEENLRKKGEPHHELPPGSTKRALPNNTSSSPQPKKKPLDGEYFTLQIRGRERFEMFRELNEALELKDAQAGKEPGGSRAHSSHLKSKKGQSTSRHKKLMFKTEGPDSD

The target in this assay is Cellular tumor antigen p53 (Homo sapiens) (UniProt P04637). In words: Primary qHTS for small molecule compounds that upregulate eGFP-tagged delta133p53alpha (in N-terminal) cells. (AID 2060322). Further: nearly all actives have a fitted effect of over 75% in size.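 On activation: series mostly up to about 56 µM; 0% = DMSO vehicle and 100% = reference activator.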 The following applies: NCI-H358 eGFP-delta133p53alpha fluorescence, 24 h; activation: hits give high values. Put shortly:
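NCI-H358 cells pre-induced 24 h with 10 ng/ml doxycycline for eGFP-delta133p53alpha, plated dox-free and exposed 24 h at 37C to titrated compounds. Fixed, Hoechst-stained; gated GFP peak intensity by laser scanning cytometry, normalized to DMSO (0%) and 57.5 uM 5-azacytidine (100%).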
Take `CCCc1c(OCCCOc2ccc(OCC(=O)O)cc2)ccc(C(C)=O)c1O`: the activation was -13.9%.
Turning to `COc1ccc2[nH]cc(CCNC(C)=O)c2c1`, the activation was 4.42% and -13.4% and -16.3%.
Take `CCC(C)N(C)C(=O)c1cc2ccccc2c(-c2ccccc2Cl)n1` (configuration not stated): the activation is 12.4% and -31.8%.
Consider `O=c1c(O)c(-c2ccc(O)cc2O)oc2cc(O)cc(O)c12`, for which the activation was 15.3% and -27.9%.
`CC(C)NCC(O)c1ccc(NS(C)(=O)=O)cc1` (configuration not stated): the activation is -72.6%.
Consider `COc1ccc(C2CNC(=O)C2)cc1OC1CCCC1` (configuration not stated), for which the activation is 8.47% and 29.3%.
Turning to `O=C1CCC(N2C(=O)c3ccccc3C2=O)C(=O)N1` (configuration not stated), the activation is -0.565% and -9.78% and -7.37%.
Take `Nc1ncnc2c1ncn2[C@@H]1O[C@H](CO)[C@@H](O)[C@H]1O`: the activation is 6.69% and -13%.
As to `O=c1[nH]cc(F)c(=O)[nH]1`, the activation is -32.6% and 6.33%.
For `Cc1cccc(-c2[nH]ncc2-c2ccc3ncccc3n2)n1`, the activation is 39.6% and -70.9%.
Still for that read-out and setting: next, `CCn1cc(C(=O)O)c(=O)c2cc(F)c(N3CCNC(C)C3)c(F)c21` (configuration not stated): -0.837% and 16.4% and -15.6%; `CNC[C@H](O)c1ccc(O)c(O)c1`: 2.51% and 2.46% and 10.6%; `Nc1nc2c(ncn2COC(CO)CO)c(=O)[nH]1`: -11.7%.
`NCCCCCC(=O)O`: the activation is 2.82% and -3.41%.
The same measure, in the same setting: with `CC(C)NCC(O)COc1ccc(CCOCC2CC2)cc1` (configuration not stated) the figure was -6.83% and 29.3% and -23.2%; with `O=C(O)C1CCCN(CCC=C(c2ccccc2)c2ccccc2)C1` (configuration not stated), -10.3%.
The same measure, in the same setting: next, `NS(=O)(=O)c1cc2c(cc1Cl)NC=NS2(=O)=O`: -10% and -6.71% and -22.3%.
With `CCN(CC)CCNC(=O)c1c(C)[nH]c(/C=C2\C(=O)Nc3ccc(F)cc32)c1C`, the Potency was 4.9 µM (active) and 26.9 µM (active).
Take `CN(C)C(=O)C(CCN1CCC(O)(c2ccc(Cl)cc2)CC1)(c1ccccc1)c1ccccc1`: the activation was 62.2% and -46.1%.
`CCOC(=O)C(C)(C)Oc1ccc(Cl)cc1`: the activation is 14.3% and -37.9% and -27.7%.
Still for that read-out and setting: next, `COc1cccc(-c2cc(=O)c3ccccc3o2)c1N`: 10.5% and -44.6%; `C[C@@H](c1ncncc1F)[C@](O)(Cn1cncn1)c1ccc(F)cc1F`: -3.85% and -2.78%; `CN1CCC(=C2c3ccccc3CC(=O)c3sccc32)CC1`: 59.8% and 8.47% and -42.7%.
Same read-out and setting: next, `CC12CC3CC(C)(C1)CC(N)(C3)C2`: -20.9% and 13.4% and -0.343%; `CC(C(=O)O)c1cccc(C(=O)c2ccccc2)c1` (configuration not stated): 8.47% and 8.5% and -11%.
On the same count and under the same terms, with `Nc1nnc(-c2cccc(Cl)c2Cl)c(N)n1` the figure was 5.86% and 2.46% and -39.9%; with `CNC[C@H](O)c1cccc(O)c1`, -9.21% and 8.41% and -4.95%.
Take `NC(=O)c1ncn([C@@H]2O[C@H](CO)[C@@H](O)[C@H]2O)n1`: the activation was 6.69% and -41.3%.
Turning to `CC(C)(C)NCC(O)c1ccc(O)c(CO)c1` (configuration not stated), the activation was -7.9% and 9.21% and -24.1%.
`COC(=O)Nc1nc2ccc(C(=O)c3cccs3)cc2[nH]1`: the activation was -4.18%.
Regarding `O=C1N(c2ccccc2)c2ccccc2C1(Cc1ccncc1)Cc1ccncc1`, the activation was 10.9% and -8.78% and -29%.
In the case of `Nc1nc2c(ncn2COCCO)c(=O)[nH]1`, the activation was 6.69% and 13.1%.
